Experimental data reported in PubChem BioAssay AID1240 (Sanford-Burnham Center for Chemical Genomics, 2008).
Several values for one entry are separate records, joined by “and”; a condition that tells them apart may be missing. Equal entries are not always repeated. Among all 50,000 compounds or so, about 800 (1.6%) showed an effect of 50% or more. Many of the other results were omitted from the sample, so strong results are more common in it than they were.

target: Bcl-2-like protein 10 (Homo sapiens) (UniProt Q9HD36); experiment: TR3 peptide-Bcl-B binding displacers, biochemical primary FP assay, phenotype converters (AID 1240); conditions: GST-Bcl-B / FITC-TR3 peptide fluorescence polarization; stronger effect = higher value; compound at 3.75 mg/L;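 further: 0% = Bcl-B with tracer peptide and DMSO and 100% = tracer peptide lacking Bcl-B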
Sequence (Q9HD36 whole entry, looked up): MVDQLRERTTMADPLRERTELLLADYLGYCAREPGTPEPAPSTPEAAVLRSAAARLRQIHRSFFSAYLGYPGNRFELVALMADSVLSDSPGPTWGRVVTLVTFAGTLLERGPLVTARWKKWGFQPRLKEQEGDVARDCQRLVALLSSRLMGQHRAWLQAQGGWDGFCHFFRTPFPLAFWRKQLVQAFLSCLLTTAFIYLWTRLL

| Structure (SMILES) | displacement |
| --- | --- |
| CC(C)(C)OC(=O)C1C(=O)CC(C)(O)C(C(=O)OC(C)(C)C)C1c1ccccc1 (configuration not stated) | -1.3% |
| O=C(NCCCc1ccccc1)c1ccccc1 | -1.3% |
| CN1CCN(Cc2c(O)ccc3cc(-c4ccccn4)c(=O)oc23)CC1 | 25.9% |
| Cc1nc2ccccc2n1C(=O)c1ccco1 | -3.1% |
| Cc1ccsc1/C=C(/C#N)c1nc(-c2ccc(Cl)cc2)cs1 | 81.1% |
| CCOC(=O)C1=C(C)N=c2s/c(=C/c3ccc(C)cc3)c(=O)n2C1c1ccccc1 (configuration not stated) | 2.5% |
| COc1ccc2nc(NC(=O)COc3ccc(Cl)cc3)sc2c1 | 14.5% |
| O=C(Cn1cc(/C=C2/C(=O)NC(=S)N(c3ccccc3)C2=O)c2ccccc21)Nc1ccccc1 | 143% |
| Cc1cc(Cl)ccc1OCC(N)=O | -0.8% |
| O=C(/C=C/c1ccc([N+](=O)[O-])cc1)Nc1ccc(F)cc1 | -2.7% |
| CCc1ccc(NC(=O)c2cncc(Br)c2)cc1 | 15% |
| C=CCn1c(=S)[nH]c2sc3c(c2c1=O)CCc1ccccc1-3 | -4.7% |
| CCOC(=O)C1=C(C)N=c2s/c(=C\c3ccc4c(c3)OCO4)c(=O)n2C1c1ccc(C)cc1 (configuration not stated) | -7.1% |
| O=C(O)c1cnn2c(C(F)(F)F)cc(-c3cccs3)nc12 | 5.9% |
| COc1ccc(/C=C2\C=C(c3ccc(Cl)cc3)OC2=O)cc1C | 0.9% |
| Oc1c(Cl)cc(Br)cc1/C=N/Nc1nc(N2CCOCC2)nc(N2CCOCC2)n1 | 9.3% |
| COC(=O)c1ccccc1-c1ccc(/C=C2/SC(=S)N(c3ccccc3)C2=O)o1 | 70% |
| CCC(=O)N1CCN(c2nc3ccc([N+](=O)[O-])cc3s2)CC1 | -8.8% |
| Cc1ccc(-c2ccc(C=C3C(=O)NC(=O)NC3=O)o2)c([N+](=O)[O-])c1 | 1.3% |
| C/C(O)=C/c1nc2ccc([N+](=O)[O-])cc2nc1/C=C(/C)O | 17.3% |
| CCC(Oc1ccccc1)C(=O)NC(C)c1ccccc1 (configuration not stated) | -18.9% |
| O=C(/C=C/c1ccc(-c2ccc(Cl)cc2Cl)o1)c1ccco1 | 3.4% |

| Structure (SMILES) | displacement |
| --- | --- |
| Cc1ccc(-c2nc3s/c(=C\c4cn(-c5ccccc5)nc4-c4ccccc4)c(=O)n3n2)cc1 | 8.5% |
| CCCC1=NN2C(=N)/C(=C/c3ccc(-c4ccc(F)cc4)o3)C(=O)N=C2S1 | 135% |
| CC(C)Cc1nnc(NC(=O)Nc2ccc(Cl)c(Cl)c2)s1 | 3.9% |
| O=C1NC(=S)NC(=O)C1=Cc1ccccc1OS(=O)(=O)c1ccc([N+](=O)[O-])cc1 | -7.8% |
| O=C1C2ON(c3ccc(Cl)cc3)C(c3cccs3)C2C(=O)N1c1cccc(C(F)(F)F)c1 (configuration not stated) | -18.1% |
| O=C1NC(=O)N(c2ccc(Cl)cc2)C(=O)/C1=C/c1ccsc1 | -24.1% |
| COc1cccc(/C=C2\SC(=S)N(Cc3ccccc3)C2=O)c1OC | 8.6% |
| O=[N+]([O-])c1ccc(N2CCN(S(=O)(=O)c3ccc(Cl)cc3)CC2)c(C(F)(F)F)c1 | 8.3% |
| COc1cc(C)nc(Nc2nc(C)c3ccc(C)cc3n2)n1 | 13.2% |
| Cc1ccc(-n2ccc(N)c(C#N)c2=O)cc1 | 3.3% |
| COCCc1nnc(NC(=O)Cc2ccccc2)s1 | 1.2% |
| Cc1cccn2c(=O)c(/C=C3\SC(=S)N(C(C)c4ccccc4)C3=O)c(NCCCn3ccnc3)nc12 (configuration not stated) | 8.8% |
| CN1CCN(CCOCCOc2ccccc2)CC1 | -7.9% |
| CCOc1ccc(Br)cc1/C=N\NC(=O)c1cc(C)[nH]n1 | -2.6% |
| N#Cc1c(/N=C\c2ccc(N3CCOCC3)c([N+](=O)[O-])c2)sc2c1CCCC2 | 81.3% |
| CC(C)C(=O)Nc1ccc(I)cc1Cl | 11.1% |
| COc1cccc(-n2c(O)c(C(c3ccccn3)c3c(O)n(-c4cccc(OC)c4)c(=O)[nH]c3=O)c(=O)[nH]c2=O)c1 | 67.7% |
| Cc1ccc(/C(O)=C/c2nc3ccc([N+](=O)[O-])cc3oc2=O)o1 | -6.6% |
| COc1ccccc1C(=O)Nc1nnc(C(C)(C)C)s1 | -11.4% |
| CCOC(=O)c1c(NC(=O)c2cc(OCC)c(OCC)c(OCC)c2)sc(C)c1C | -6.2% |
| CCOC(=O)C1=C(O)/C(=C/c2cccc(O)c2)SC1=Nc1ccc([N+](=O)[O-])cc1 | -1.1% |
| CSc1ccc(/C=N/S(=O)(=O)CCc2ccccc2)cc1 | -7.7% |

| Structure (SMILES) | displacement |
| --- | --- |
| Cc1cccc(-c2nc3ccccc3[nH]2)c1 | 10.9% |
| COc1ccc(-c2cc(-c3ccc(Cl)cc3)c(C#N)c(N)n2)cc1 | 6.4% |
| CCOC(=O)COc1cc(Br)c(/C=c2\sc3nc4ccccc4n3c2=O)cc1OC | 11.1% |
| CCOCCOC(=O)C1=C(C)NC2=C(C(=O)CC(C)(C)C2)C1c1cccc(Cl)c1Cl (configuration not stated) | 3.1% |
| Cc1ccc(CN2CCN(N=Cc3c(O)ccc4ccccc34)CC2)c(C)c1 | 0.3% |
| C=CCOc1ccc(/C=C2\SC(=S)N(c3ccc(OC)cc3)C2=O)cc1OC | 6.7% |
| CCOC(=O)c1c(NC(=O)CC2SC(N)=NC2=O)sc2c1CCCC2 (configuration not stated) | 6.3% |
| CCOC(=O)C1=C(C)N=c2s/c(=C\c3ccc(OC)c(OC)c3OC)c(=O)n2C1c1ccc(Cl)cc1 (configuration not stated) | 152% |
| O=C(CC1Nc2ccccc2NC1=O)Nc1cccc(C(=O)O)c1 (configuration not stated) | -2.4% |
| CCN1C(=O)c2cccc3c(NC(=O)c4cccs4)ccc1c23 | -29.9% |
| Cc1c(/C=C2\C(=O)NC(=O)N(c3ccc(Cl)cc3)C2=O)c2ccccc2n1C | 104% |
| COc1cc(/C=C2\SC(NC(C)=O)=NC2=O)cc2sc(=O)oc12 | 24.7% |
| CN1CCN(CC(=O)N2CCn3c4c(c5cc(C6CCCCC6)ccc53)CCCC42)CC1 (configuration not stated) | 60.9% |
| Cc1ccc(/C=C(\C#N)c2nn(-c3ccccc3)c(N)c2C#N)cc1 | 2.5% |
| CCCCOC(=O)c1cccc(NC(=O)c2cc3ccccc3oc2=O)c1 | 1.7% |
| Cc1cccc(NC(=O)C(=O)NCc2ccco2)c1C | 11% |
| CCOc1cc(/C=C2\SC(=Nc3cccc(Cl)c3C)NC2=O)ccc1O | -11.7% |
| CC(=O)Oc1ccc2c(C)cc(=O)oc2c1C | -10.7% |
| CCOC(=O)C1=C(C)N=c2s/c(=C\c3ccco3)c(=O)n2C1c1ccccc1OC (configuration not stated) | 74.3% |
| O=c1c(C=NCc2cccs2)c(C(F)(F)F)[nH]n1-c1nc2ccccc2s1 | -13.8% |
| CNc1ccc2[nH]nc3c2c1C(=O)c1ccccc1-3 | 173% |
| c1ccc(-n2ncnc2-c2ccc3c(c2)OCO3)cc1 | 4.4% |

| Structure (SMILES) | displacement |
| --- | --- |
| CC(C)C(=O)Nc1ccc(Cl)cc1C(=O)O | 8.1% |
| CC(C)NC(=O)COc1ccc(C=C2C(=O)NC(=O)NC2=O)cc1 | 1.8% |
| NC(=O)c1c(NC(=O)c2ccco2)sc2c1CCC2 | 4.5% |
| COc1ccc(/C=C\C(=O)C2C(=O)c3ccccc3C2=O)cc1 | 122% |
| Cc1cccc(C(=O)O/N=C(\N)c2ccc(Br)cc2)c1 | -0.6% |
| O=C(Nc1ccccc1[N+](=O)[O-])c1ccccc1Cl | 8.4% |
| C/C(=N/NC(=O)COc1cccc(Cl)c1)c1ccccc1O | 9.1% |
| Cc1cc(=O)[nH]c(SCc2cccc(Oc3ccccc3)c2)n1 | -8% and 5.2% |
| CCOC(=O)C1=C(C)NC(=O)/C1=C\c1cccs1 | 108% |
| O=C(Nc1ccccc1[N+](=O)[O-])c1ccc2ccccc2n1 | 89.3% |
| CCOc1cccc(=[O+]CC)c2c(C)oc(C)c12 | 154% |
| O=C(Nc1ccc2nc(SCCOc3ccccc3)sc2c1)c1ccccc1Cl | -3.4% |
| CCc1ccccc1N1C(=O)/C(=C/c2cc(C)n(C)c2C)C(=O)NC1=S | 8.1% |
| C=CCN1C(=O)/C(=C\c2ccc(OCc3ccccc3)cc2)SC1=S | 11.4% |
| COc1cc(OC)c(OC)cc1/C=N/NC(=O)CSc1nc2ccccc2[nH]1 | 0.1% |
| O=C(Nc1cc(Cl)cc(Cl)c1)c1ccc(CN2CCc3ccccc3C2)cc1 | -3.7% |
| O=C(CCN1C(=O)/C(=C/c2ccc(Cl)cc2)SC1=S)Nc1nccs1 | 14.9% |
| COc1cc(OC)cc(C(=O)Nc2cccc(-c3nc4cc(C)cc(C)c4o3)c2C)c1 | 58.7% |
| O=C1OC(c2ccc(F)cc2)=N/C1=C\c1cccc(Br)c1 | 74.2% |
| CCN(CC)c1ccc(NC(=O)c2cncc(Br)c2)cc1 | 84.2% |
| CCOC(=O)C1=C(O)/C(=C/c2cccnc2)SC1=Nc1ccc(C)cc1 | 14.8% |
| O=c1c2ccccc2nc(/C=C/c2ccc([N+](=O)[O-])cc2)n1Cc1ccccc1 | 118% |

| Structure (SMILES) | displacement |
| --- | --- |
| O=C1NC(=O)N(c2ccc3c(c2)OCO3)C(=O)/C1=C/c1ccc(I)o1 | 17.5% |
| CC(=O)c1ccc(NC(=O)c2ccc(-c3ccc(Cl)cc3Cl)o2)cc1 | -1.3% |
| O=C(CCCN1C(=O)/C(=C\c2cccs2)SC1=S)Nc1ccccn1 | 13.2% |
| O=C(COc1ccccc1[N+](=O)[O-])Nc1cc(-c2nc3ccccc3o2)ccc1Cl | 91.6% |
| CC(C)(C)C1CCc2c(sc(NC(=O)c3ccccc3)c2C(N)=O)C1 (configuration not stated) | 37% |
| CCCCOc1ccc2c3c(cccc13)C(=O)c1ccccc1-2 | 176% |
| O=C(Nc1sc2c(c1C(=O)N1CCCCC1)CCCCC2)c1ccc([N+](=O)[O-])cc1 | -2.1% |
| CC(=O)c1cccc(NC(=O)/C(=C\c2ccc(Br)cc2)NC(=O)c2ccc(C)cc2)c1 | 2.4% |
| C/C(=C\C(=O)c1ccc(C)cc1)Nc1ccc(I)cc1 | 7.2% |
| COc1ccc(C2CC(C(F)(F)F)n3ncc(C(=O)NC(C)(C)C)c3N2)cc1 (configuration not stated) | 3.6% |
| O=C1NC(=O)N(c2ccccc2)C(=O)/C1=C\c1ccc(-c2ccc([N+](=O)[O-])cc2Br)o1 | -14.8% |
| Cc1cccc(NC(=O)/C(C#N)=C/c2cn(CC(=O)Nc3ccccc3)c3ccccc23)c1C | -60.5% |
| CC1=C(C(=O)OC(C)C)C(c2ccc(F)cc2)NC(=O)N1 (configuration not stated) | 6.9% |
| COc1cc(/C=N\n2nnnc2N)ccc1OCc1ccc(F)cc1 | 10.6% |
| Clc1ccc(-c2noc(CCc3ccccc3)n2)cc1 | 13.2% |
| CC1=C(C#N)c2nc(N)c(C#N)c(C)c2/C1=C\c1ccc(C)o1 | -4.4% |
| CCOC(=O)c1ccc(-c2ccc(/C=C3/C(=O)NC(=O)N(c4ccccc4)C3=O)o2)cc1 | 88.5% |
| CN1C(=O)NC(=O)/C(=C/c2ccc(-c3ccc([N+](=O)[O-])cc3Cl)o2)C1=O | 93.6% |
| c1ccc2c(c1)nc(N1CCOCC1)c1ccccc12 | -0.6% |
